Reference: PubChem BioAssay (EPA / NIEHS)
Values joined by “and” are separate entries in the source; they are usually repeats but may differ in a detail not shown here. Equal entries are not always repeated. Where a structure was tested more than once in an assay, its records may differ in their call. Active and inactive are the calls of the source. How the source made its calls: active means hit-call score of the fitted dose curve at least 0.9, where 1 is the maximum; inactive means score below 0.9.

How the values were obtained:
[1] = APR_HepG2_NuclearSize_24hr: Apredica 24-hour HepG2 Assay for Nuclear Size (AID 2282907); conditions: high-content imaging, actives raise or lower the signal
Procedure, shortened: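 Nuclear size from Hoechst 33342-stained, formaldehyde-fixed HepG2 nuclei imaged by high-content microscopy, after 24 h dosing at ten concentrations from 0.39 to 200 uM in 0.5% DMSO; gain or loss relative to DMSO baseline.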

[2] = APR_HepG2_CellLoss_24hr: Apredica 24-hour HepG2 Assay for Cell Loss (AID 2282908); conditions: high-content imaging;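 on AC50: fit in both directions so a hit may be cell loss or gain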
Procedure, shortened: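 Nuclei stained with Hoechst 33342 after formaldehyde fixation (3.7%) were imaged at 20x to count cells. Exposure lasted 24 hr, at ten concentrations from 0.39 to 200 uM in duplicate, with 0.5% v/v DMSO. Fit bidirectional, relative to DMSO.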

[3] = APR_HepG2_MicrotubuleCSK_24hr: Apredica 24-hour HepG2 Assay for Microtubule CSK Stabilty (AID 2282909); conditions: HepG2 microtubule cytoskeleton imaging, actives raise or lower the signal
Procedure, shortened: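 Fixed HepG2 cells were stained for alpha-tubulin and imaged after 24 hr exposure to ten concentrations spanning 0.39–200 uM in 0.5% DMSO. Signal change was fitted in both directions relative to DMSO; taxol was the positive control.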

[4] = APR_HepG2_MitoticArrest_24hr: Apredica 24-hour HepG2 Assay for Mitotic Arrest (AID 2282910); conditions: high-content imaging, actives raise or lower the signal
Procedure, shortened: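 HepG2, 24 hr dosing, 0.39–200 uM, 0.5% DMSO final. Formaldehyde-fixed, Triton-permeabilised, anti-phospho-histone H3 plus Hoechst. ArrayScan imaging at 20x; bidirectional fit vs DMSO baseline.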

[5] = APR_HepG2_MitoMembPot_24hr: Apredica 24-hour HepG2 Assay for Mitochondrial Membrane Potential (AID 2282911); conditions: imaging, actives raise or lower the signal
Procedure, shortened: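 HepG2 human liver cells were exposed 24 hr to compounds at 0.39–200 uM (final DMSO 0.5% v/v) in duplicate. MitoTracker Red CMXRos (250 nM, 30 min) was loaded before formaldehyde fixation; fluorescence was imaged by ArrayScan HCS and fitted bidirectionally versus DMSO.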

[6] = APR_HepG2_MitoMass_24hr: Apredica 24-hour HepG2 Assay for Mitochondrial Mass (AID 2282912); conditions: high-content imaging, actives raise or lower the signal
Procedure, shortened: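 Endpoint is MitoTracker Red CMXRos (250 nM, 30 min, pre-fixation) intensity from 20x high-content imaging, nuclei located by Hoechst. Human HepG2 cells received ten concentrations from 0.39 to 200 uM in 0.5% DMSO for 24 hr, duplicate wells. Bidirectional fit relative to DMSO.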

[7] = APR_HepG2_p53Act_24hr: Apredica 24-hour HepG2 Assay for p53 Activation (AID 2282913); conditions: high-content imaging, actives raise or lower the signal;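 further: p53 protein immunofluorescence averaged per cell in HepG2 with Hoechst nuclei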
Procedure, shortened: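 HepG2 cells exposed 24 hr to compounds at 0.39–200 uM (10 concentrations, duplicate), final DMSO 0.5% v/v. After formaldehyde fixation and Triton permeabilization, p53 was immunolabeled (sheep anti-p53, Cy5 secondary) with Hoechst 33342 nuclear counterstain, then imaged by high-content fluorescence microscopy.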

[8] = APR_HepG2_CellCycleArrest_72hr: Apredica 72-hour HepG2 Assay for Cell Cycle Arrest (AID 2282914); conditions: high-content imaging, actives raise or lower the signal
Procedure, shortened: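 HepG2 cells were exposed to compounds at 0.39–200 uM (0.5% v/v DMSO final, duplicates) for 72 hr, fixed in 3.7% formaldehyde, permeabilized and stained with Hoechst 33342. Nuclear DNA content was quantified by high-content imaging; gain or loss of signal was fitted bidirectionally against DMSO.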

[9] = APR_HepG2_CellLoss_72hr: Apredica 72-hour HepG2 Assay for Cell Loss (AID 2282915); conditions: high-content imaging
Procedure, shortened: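 HepG2 cells exposed 72 h to compound at 0.39–200 uM (10 concentrations, duplicate) in 0.5% DMSO. Fixed with 3.7% formaldehyde and Hoechst 33342-stained. Imaged at 20x; nuclear count gives cell number, fitted bidirectionally versus DMSO.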

[10] = APR_HepG2_MitoMembPot_72hr: Apredica 72-hour HepG2 Assay for Mitochondrial Membrane Potential (AID 2282917); conditions: imaging, actives raise or lower the signal
Procedure, shortened: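 HepG2 cells dosed 72 hr with compound at 0.39–200 uM in duplicate, 0.5% v/v DMSO final. Mitochondria stained with 250 nM MitoTracker Red CMXRos for 30 min before formaldehyde fixation, imaged by high-content fluorescence; bidirectional fit versus DMSO.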

[11] = APR_HepG2_MitoticArrest_72hr: Apredica 72-hour HepG2 Assay for Mitotic Arrest (AID 2282918); conditions: high-content imaging, actives raise or lower the signal
Procedure, shortened: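 HepG2 cells were exposed for 72 hr to compound at 0.39–200 uM (10 concentrations, duplicate) in 0.5% v/v DMSO, fixed in 3.7% formaldehyde, immunostained for phospho-histone H3 with Hoechst 33342 and imaged by high-content fluorescence; bidirectional fits versus DMSO.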

[12] = APR_HepG2_MicrotubuleCSK_72hr: Apredica 72-hour HepG2 Assay for Microtubule CSK Stabilty (AID 2282919); conditions: HepG2 microtubule cytoskeleton, high-content imaging, actives raise or lower the signal
Procedure, shortened: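 HepG2, 72 hr cmpd exposure, 0.39–200 uM (10 pts, duplicate), 0.5% DMSO. 3.7% formaldehyde fix, 0.5% Triton perm, anti-alpha-tubulin/Cy5 plus Hoechst. HCS fluorescence intensity; bidirectional fit vs DMSO baseline; taxol as positive control.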

[13] = APR_HepG2_P-H2AX_24hr: Apredica 24-hour HepG2 Assay for H2AX Phosphorylation (AID 2282920); conditions: high-content imaging, actives raise or lower the signal
Procedure, shortened: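 HepG2 human liver cells were exposed for 24 hr to compounds at 0.39–200 uM in duplicate, with 0.5% v/v DMSO final. Fixed cells were immunostained for phospho-histone H2A.x plus Hoechst 33342, imaged by HCS fluorescence, and fitted bidirectionally against DMSO.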

[14] = APR_HepG2_StressKinase_72hr: Apredica 72-hour HepG2 Assay for Stress Kinase (AID 2282921); conditions: HepG2 stress kinase (phospho-c-Jun) imaging, actives raise or lower the signal
Procedure, shortened: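 Stress kinase signal is phospho-c-Jun immunofluorescence (1:500 primary, Cy3 secondary) in fixed, permeabilized human HepG2 cells imaged at 20x. Exposure lasted 72 hr over ten concentrations from 0.39 to 200 uM, 0.5% DMSO, in duplicate. Bidirectional fit versus DMSO.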

[15] = APR_HepG2_StressKinase_24hr: Apredica 24-hour HepG2 Assay for Stress Kinase (AID 2282922); conditions: HepG2 stress kinase (phospho-c-Jun) imaging, actives raise or lower the signal
Procedure, shortened: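 Read-out: phospho-c-Jun immunofluorescence (Cy3 secondary) quantified by high-content imaging at 20x, nuclei defined by Hoechst 33342. Human HepG2 liver cells dosed 24 hr, 0.39–200 uM, DMSO 0.5% v/v; gain or loss of signal fitted relative to DMSO.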

[16] = APR_HepG2_p53Act_72hr: Apredica 72-hour HepG2 Assay for p53 Activation (AID 2282923); conditions: high-content imaging, actives raise or lower the signal;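 further: average cellular p53 protein immunofluorescence intensity in HepG2 cells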
Procedure, shortened: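 After 72 h with compound (ten points, 0.39 to 200 uM, final DMSO 0.5% v/v), fixed HepG2 cells were labelled with sheep anti-p53 and Hoechst 33342 and imaged; gain or loss versus DMSO scored.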

[17] = APR_HepG2_MitoMass_72hr: Apredica 72-hour HepG2 Assay for Mitochondrial Mass (AID 2282924); conditions: high-content imaging, actives raise or lower the signal;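 further: MitoTracker Red CMXRos stain intensity per cell imaged as mitochondrial mass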
Procedure, shortened: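 Read-out: MitoTracker Red fluorescence intensity from automated imaging (20x, six fields per well) in human HepG2 liver cells. Dosing ran 72 hr, 0.39–200 uM, 0.5% DMSO; bidirectional curve fitting versus DMSO baseline.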

[18] = APR_HepG2_NuclearSize_72hr: Apredica 72-hour HepG2 Assay for Nuclear Size (AID 2282925); conditions: high-content imaging, actives raise or lower the signal
Procedure, shortened: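 Read-out: nuclear diameter from Hoechst 33342 images (ArrayScan, 20x, six fields/well), via cell-cycle image analysis. HepG2 were dosed 0.39–200 uM for 72 hr in 0.5% DMSO. Bidirectional fit relative to DMSO.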

[19] = ATG_CRE_CIS: Attagene CIS-FACTORIAL HepG2 Assay for human cAMP Responsive Element (CRE) binding protein 3 (AID 2282926); conditions: HepG2 CRE cis-reporter, Attagene multiplexed mRNA; actives raise or lower the signal
Procedure, shortened: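 Capillary electrophoresis of 6-FAM-labelled, HpaI-digested PCR products quantified reporter transcripts. These came from HepG2 transiently transfected with cis-element reporters and exposed to test chemicals for 24 hours, with DMSO defining baseline activity.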

[20] = APR_HepG2_P-H2AX_72hr: Apredica 72-hour HepG2 Assay for H2AX Phosphorylation (AID 2282916); conditions: imaging, actives raise or lower the signal;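 further: phospho-histone H2A.x immunostain intensity per cell marking DNA damage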
Procedure, shortened: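 Phospho-histone H2A.x immunofluorescence, multiplexed with Hoechst and c-Jun, quantified by high-content imaging. Compounds applied to HepG2 for 72 h across ten concentrations (0.39–200 uM, 0.5% DMSO), in duplicate; DMSO baseline.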

Measured: AC50

O=C(c1ccc(O)cc1O)c1ccc(O)cc1O
active: [5] 2.29 µM | [17] 4.43 µM
not listed: [20]
inactive: all other assays above

C[C@]12C[C@H](O)[C@H]3[C@@H](CCC4=CC(=O)CC[C@@]43C)[C@@H]1CC[C@@H]2C(=O)CO
active: [1] 109 µM | [2] 65.3 µM | [5] 82.9 µM | [7] 86.2 µM | [10] 120 µM | [11] 86.1 µM | [13] 96.6 µM | [17] 148 µM
not listed: [9] | [20]
inactive: all other assays above

CCC(O)=C1C(=O)CC(C(=O)O)CC1=O (stereo not given)
not listed: [20]
inactive: all other assays above

CCCCC(CC)CN1C(=O)C2C3C=CC(C3)C2C1=O (stereo not given)
active: [3] 72.3 µM | [9] 93.2 µM | [12] 85.7 µM
not listed: [6]
inactive: all other assays above

CCCN(CCC)c1c([N+](=O)[O-])cc(C(F)(F)F)c(N)c1[N+](=O)[O-]
active: [5] 32.1 µM | [12] 51.2 µM
not listed: [9] | [20]
inactive: all other assays above

CCCOC(=O)NCCCN(C)C
not listed: [20]
inactive: all other assays above

N#CSCSc1nc2ccccc2s1
active: [2] 42.9 µM | [10] 25.2 µM | [19] 18.2 µM
inactive: [1] | [3] | [4] | [5] | [6] | [8] | [20] | [11] | [12] | [13] | [14] | [15] | [17] | [18] | [19]

CSC(=O)c1cccc2nnsc12
not listed: [6] | [20]
inactive: all other assays above

CCCCCOC(=O)COc1cc(N2C(=O)C3=C(CCCC3)C2=O)c(F)cc1Cl
active: [13] 119 µM
not listed: [7] | [9] | [16]
inactive: all other assays above

CCNc1nc(N)nc(Cl)n1
not listed: [20]
inactive: all other assays above

COC(=O)c1ccccc1S(=O)(=O)NC(=O)Nc1nc(OC(F)F)cc(OC(F)F)n1
not listed: [9] | [20]
inactive: all other assays above

S=C(S)NCCNC(=S)S.[Mn+2].[S-]C([S-])=NCCN=C([S-])[S-].[Zn+2]
inactive: [1] | [2] | [3] | [4] | [5] | [6] | [8] | [10] | [11] | [12] | [14] | [15] | [17] | [18] | [19]
active: [2] 50.1 µM [middle of 4 runs] | [4] 55.2 µM and 107 µM | [8] 53.5 µM and 51.5 µM | [11] 51.9 µM [middle of 5 runs] | [13] 50 µM [middle of 7 runs] | [14] 39.8 µM | [15] 40.9 µM and 82.9 µM | [17] 31.4 µM and 52.5 µM and 169 µM | [18] 80.6 µM | [19] 10.1 µM and 9.92 µM

Cc1nn(C)c(Oc2ccccc2)c1C=NOCc1ccc(C(=O)OC(C)(C)C)cc1
active: [2] 6.62 µM | [8] 19.8 µM | [11] 40.3 µM | [12] 21.2 µM | [19] 0.0405 µM
not listed: [9] | [20]
inactive: all other assays above
